PubChem BioAssay AID1476 (National Center for Advancing Translational Sciences (NCATS), 2009)
Screen size: about 200,000 compounds; about 4,500 (2.2%) were called active. Roughly 12% stayed inconclusive and do not appear here. Calls come from the whole dose curve; as a rule, active = well fitted inhibition curve with a large enough effect; inconclusive = small, poorly fitted or top-dose-only effect, or effect the other way; inactive = flat fitted curve, though single readings scatter. Many of the other results were omitted from the sample, so actives are more common in it than they were.

biological target: Cruzipain (Trypanosoma cruzi) (UniProt P25779); assay: qHTS Assay for Promiscuous and Specific Inhibitors of Cruzain (without detergent); conditions: purified cruzain, Z-FR-AMC fluorescence, no detergent; note: nearly all actives have a fitted effect of over 40% in size;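 for max response, negative = inhibition: plate controls were enzyme without inhibitor for no effect and buffer without enzyme for full effect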
In short: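 Purified cruzain at 1.5 nM, pre-incubated 15 min with compound at room temperature in 100 mM sodium acetate pH 5.5, 5 mM DTT, 0.00005% Triton X-100. Reaction started with 2 uM Z-FR-AMC; AMC fluorescence increase over 60 s gives rate.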
Potency is the fitted concentration of half-maximal effect.

Cruzipain (Trypanosoma cruzi), sequence (P25779 123-467 limits assumed): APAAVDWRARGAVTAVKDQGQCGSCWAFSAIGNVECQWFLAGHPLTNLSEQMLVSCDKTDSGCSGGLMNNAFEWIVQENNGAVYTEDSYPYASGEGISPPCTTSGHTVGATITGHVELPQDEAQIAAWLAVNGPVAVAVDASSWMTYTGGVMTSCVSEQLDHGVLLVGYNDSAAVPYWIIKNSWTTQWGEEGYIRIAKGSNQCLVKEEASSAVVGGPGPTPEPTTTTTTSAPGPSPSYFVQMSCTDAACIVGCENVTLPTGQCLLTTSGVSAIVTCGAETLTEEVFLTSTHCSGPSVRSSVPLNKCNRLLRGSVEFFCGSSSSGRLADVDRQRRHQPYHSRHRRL

Compound | max response, negative = inhibition | Potency
COc1ccccc1N1CCN(C(=O)c2cc(-c3ccc(Cl)c(Cl)c3)on2)CC1 | – | 25.1 µM (active)
Cc1ccc(OCCCC(=O)Nc2ccc(N3CCOCC3)cc2)cc1 | -0.526% (inactive) | –
COC(=O)Cc1ccc(NC(=S)NCc2ccc(Cl)cc2)cc1 | -2.73% (inactive) | –
CCOC(=O)c1c(NC(=O)c2ccc(Br)o2)sc2c1CCCC2 | -20.9% (inactive) | –
Cc1ccc(-n2nc(C)c(C(=O)O)c2-n2cccc2)cc1 | 1.25% (inactive) | –
CCc1nnc(NC(=O)CSc2nc3c(c(=O)n2-c2ccccc2OC)SCC3)s1 | – | 12.6 µM (active)
Cc1cccc(-n2ncc(C(=O)N3CCN(c4ccc(Cl)cc4)CC3)c2C2CCN(C(=O)OC(C)(C)C)CC2)c1 | -21.4% (inactive) | –
CCOC(=O)c1ccc(NC(=O)CCn2c(=O)oc3ccccc32)cc1 | -3.92% (inactive) | –
CCOc1ccc(N(CC)S(=O)(=O)N2CCCC(C(=O)NCc3ccc(Cl)cc3)C2)cc1 (configuration not stated) | 19.9% (inactive) | –
Cc1ccc(C(=O)Nc2nc(-c3ccccc3)ns2)cc1 | 5.68% (inactive) | –
O=C(Cn1c(=O)n(-c2ccc(F)cc2)c(=O)c2sc3ccccc3c21)NC1CCCC1 | -5.91% (inactive) | –
CN1c2ccc(Cl)cc2-c2nc(SCC(=O)Nc3cc(F)ccc3F)ncc2S1(=O)=O | – | 12.6 µM (active)
COc1cc(C2c3c(oc4ccccc4c3=O)C(=O)N2c2nc(C)c(C)s2)ccc1O (configuration not stated) | -4.14% (inactive) | –
CCOC(=O)c1c(NC(=O)c2cc(-c3ccc(Cl)cc3)on2)sc2c1CCCC2 | 3.1% (inactive) | –
COc1cc2nc(SCc3ccc(F)cc3)n3nc(CCn4c(C)nc5ccccc54)nc3c2cc1OC | -7.57% (inactive) | –
COc1ccc(-n2c(SCC(N)=O)nc3c(oc4ccccc43)c2=O)cc1 | -4.62% (inactive) | –
CC(C)(C)n1nnnc1C(c1ccc2ncccc2c1)N1CCSCC1 (configuration not stated) | – | 7.94 µM (active)
O=C(CSc1nc2ccccc2[nH]1)N/N=C/C=C\c1ccccc1[N+](=O)[O-] | 10.4% (inactive) | –
O=C(CCn1c(SCC(=O)c2ccccc2)nc2ccccc2c1=O)NCc1ccc(F)cc1 | -24.2% (inactive) | –
O=C(CCCCn1c(=O)[nH]c2ccccc2c1=O)NCc1ccc2c(c1)OCO2 | 8.55% (inactive) | –
Cn1c(=O)cc(OCC(=O)N2CCN(c3ccccc3)CC2)c2ccccc21 | 3.14% (inactive) | –
NS(=O)(=O)c1ccc(NC(=O)COC(=O)c2c3c(nc4ccccc24)/C(=C\c2ccc4c(c2)OCO4)CCC3)cc1 | – | 20 µM (active)

Compound | max response, negative = inhibition | Potency
Cc1ccc(NC(=O)CSc2nc3c([nH]c4ccccc43)c(=O)n2-c2ccccc2)c(C)c1 | 12.6% (inactive) | –
Cc1cc(C)cc(NC(=O)Cn2c(=O)c3ccccc3n3nncc23)c1 | 4.51% (inactive) | –
COC(=O)c1cn(-c2ccccc2)nc1-c1cccnc1 | 10.9% (inactive) | –
CCOC(=O)c1cccc(NS(=O)(=O)c2cc(-c3cnc(C)o3)ccc2OC)c1 | 1.23% (inactive) | –
C=CCNc1nnc(C)c2ccccc12 | -10.1% (inactive) | –
COC(=O)c1cccc(Cn2nnc3sc4c(c3c2=O)CCC(C(C)(C)C)C4)c1 (configuration not stated) | 2.87% (inactive) | –
O=c1cnc2cnc(Nc3ccccc3)nc2n1Cc1ccc(F)cc1 | – | 20 µM (active)
Cc1ccc(-n2c(SCC(=O)c3ccccc3)nc3c([nH]c4ccccc43)c2=O)cc1 | -13.1% (inactive) | –
O=C(c1ccc(Cl)cc1)c1cnc(Nc2ccccc2)s1 | – | 15.8 µM (active)
Cc1ccc(S(=O)(=O)n2cnc3ccccc32)c(C)c1 | 3.08% (inactive) | –
COc1ccc(CCNC(=O)CN2CCC(n3nnc4cc(F)ccc43)CC2)cc1OC | 14.7% (inactive) | –
CCN(Cc1ccccc1)S(=O)(=O)c1ccc2c(c1)CCCN2C(C)=O | 12.3% (inactive) | –
CCOc1ccc(C(=O)N2CCN(CCc3ccccn3)CC2)cc1 | -2.86% (inactive) | –
Cc1nc(Nc2ccc3c(c2)OCCO3)c2nnn(Cc3ccccc3Cl)c2n1 | -5.56% (inactive) | –
O=C(O)c1ccc(Nc2nc(-c3ccccc3)c3cc(Br)ccc3n2)cc1 | 27.1% (inactive) | –
O=C1CCCN1CCCNc1ncnc2c1[nH]c1ccccc12 | – | 20 µM (active)
Cc1nc(SCCOc2ccc(Cl)cc2)[nH]c(=O)c1Cc1ccccc1 | -8.31% (inactive) | –
CCC(C)(C)n1nnnc1C(c1ccccc1OC)N1CCSCC1 (configuration not stated) | 1.47% (inactive) | –
CC(Oc1ccc(-c2ccccc2)c(F)c1)c1ccn(S(=O)(=O)c2cccc3ccccc23)n1 (configuration not stated) | – | 12.6 µM (active)
COC(=O)c1ccccc1NC(=O)Cn1c(=O)cc(C)c2c(C)nn(-c3cccc(Cl)c3C)c21 | 1.01% (inactive) | –
Cc1ccc(NC(=S)N/N=C2/CCCc3c(C)cc(C)cc32)cc1 | – | 31.6 µM (active)
CN(Cc1ccccc1)C(=O)c1cc2c(=O)n(C)c3ccccc3c2s1 | 3.44% (inactive) | –

Compound | max response, negative = inhibition | Potency
O=C(c1ccc2c(c1)N(Cc1ccccc1)C(=O)c1ccccc1S2(=O)=O)N1CCC(Cc2ccccc2)CC1 | 1.2% (inactive) | –
Cc1[nH]nc(-c2ccc(OCc3cnn(-c4ccccc4)c3)cc2O)c1Oc1ccc(Cl)cc1 | – | 10 µM (active)
CSc1cccc(NC(=O)CN2C(=O)CCc3cc(S(=O)(=O)N4CCCCC4)ccc32)c1 | -6.74% (inactive) | –
Cc1ccc(C(=O)Nc2c(C(=O)NC(C)(C)C)oc3ccccc23)cc1 | 11.2% (inactive) | –
O=C1CN(c2nc(-c3ccccc3)c3cc(Br)ccc3n2)c2ccccc2N1 | – | 12.6 µM (active)
CCCCN(C)CCC(=O)Nc1ccc(Cl)cc1 | -0.803% (inactive) | –
O=C(Nc1ccc2c(c1)CCC2)c1cccc(S(=O)(=O)Nc2ccccc2Cl)c1 | -19.6% (inactive) | –
O=C(NCC1CCCO1)/C(=C\c1ccco1)NC(=O)c1ccccc1 (configuration not stated) | -0.97% (inactive) | –
Cc1ccc(NC(=O)COc2ccc(-n3ccnc3)cc2)cc1Cl | 3.27% (inactive) | –
Clc1cccc(N=C2NN=C(c3ccc4c(c3)OCCO4)CS2)c1 | – | 10 µM (active)
O=C(C(=O)N1CCc2ccccc2C1)N1CCc2ccccc2C1 | -0.495% (inactive) | –
CC(C)CN(C(=O)c1cccc(S(=O)(=O)N2CCCCC2)c1)C1CCS(=O)(=O)C1 (configuration not stated) | 5.95% (inactive) | –
Cc1nc2cnc(Nc3ccccc3)nc2n(Cc2ccc(F)cc2)c1=O | -10.9% (inactive) | –
COc1ccc(C(CC(=O)O)NC(=O)Cc2ccccc2)cc1 (configuration not stated) | 10.2% (inactive) | –
Cc1csc(NC(=O)c2ccc(-c3ccc(Cl)cc3Cl)o2)n1 | – | 10 µM (active)
Cc1nn(-c2ccccn2)c2c1C(c1ccncc1)C1=C(CC(C)(C)CC1=O)N2 (configuration not stated) | -9% (inactive) | –
COc1cccc(-n2c(=O)c3c(C)c(C(=O)N(C)C)sc3n(Cc3cccc(C)c3)c2=O)c1 | -4.38% (inactive) | –
COc1ccc([N+](=O)[O-])cc1C1NN=C(c2cccc3ccccc23)S1 (configuration not stated) | – | 7.94 µM (active)
Cc1cc(-c2csc(N)n2)c(C)n1-c1ccccc1 | – | 25.1 µM (active)
Cc1ccc(C(=O)Nc2cc3c(cc2N2CCCC2)n(C)c(=O)c(=O)n3C)cc1 | -9.28% (inactive) | –
COc1ccc(OC)c(CNC(=O)Cn2nc(C)c3c(C)n(-c4ccccc4)nc3c2=O)c1 | -8.59% (inactive) | –
CC1=C(c2ccc(F)cc2)S(=O)(=O)N=C1N1CCC(C(=O)NCCc2ccccc2C)CC1 | -2.21% (inactive) | –

Compound | max response, negative = inhibition | Potency
Cc1ccc(C(=O)N2c3ncnn3C3(CCCCC3)[C@@H]3CCCC[C@@H]32)cc1 | 9.53% (inactive) | –
C=C1c2cc(CC)ccc2NC(=O)N1c1ccc(C)cc1 | -5.5% (inactive) | –
C=CCNC(=O)/C(=C\c1cccc([N+](=O)[O-])c1)NC(=O)c1ccccc1 | 10.7% (inactive) | –
N#Cc1cc([N+](=O)[O-])ccc1Oc1cccc(/C=N/NC(=O)c2ccc(Cl)cc2)c1 | – | 20 µM (active)
C=CC(C1=CC(=O)C=CC1=O)c1ccc(O)cc1 (configuration not stated) | -6.77% (inactive) | –
CC(=O)c1cccc(NC(=O)c2nc(-c3ccccc3)n(-c3cccc(C)c3)n2)c1 | -26.5% (inactive) | –
COc1ccccc1CNC(=O)NCc1noc2ccc(C)cc12 | -3.84% (inactive) | –
COc1cccc(N2CC(NC(=O)/C=C\c3ccccc3)CC2=O)c1 (configuration not stated) | -5.97% (inactive) | –
Cc1ccc(S(=O)(=O)N(CC(=O)Nc2ccc(Cl)cc2Cl)c2ccccc2C)cc1 | -29.7% (inactive) | –
COc1cc(NC(=O)CCNC(=O)Cn2ccc3ccccc3c2=O)cc(OC)c1OC | -10.9% (inactive) | –
Clc1ccc(-c2nnc(SCc3nc4ccccc4s3)o2)cc1 | -6.5% (inactive) | –
c1ccc2sc(SCCSc3nc4ccccc4s3)nc2c1 | -3.12% (inactive) | –
CCc1ccc(NC(=O)N2CCN(C(=O)c3nsc4ccccc34)CC2)cc1 | -5.87% (inactive) | –
N#C/C(=C(/O)Cc1cccc2ccccc12)c1nc2ccccc2s1 | – | 12.6 µM (active)
COc1ccc(S(=O)(=O)N2CCCC(C(=O)Nc3ccc(NC(=O)c4ccccn4)cc3)C2)cc1 (configuration not stated) | -11.4% (inactive) | –
Cc1c(Cl)cccc1NC(=O)C1CCCN(C(=O)c2cnn(-c3ccccc3)c2-n2cccc2)C1 (configuration not stated) | 17.7% (inactive) | –
CCOC(=O)c1cc2sccc2n1Cc1ccc(C#N)cc1 | -11.1% (inactive) | –
Cn1c(=O)c2c(SCC(=O)N3CCc4ccccc43)nc(-c3ccc(Cl)cc3)nc2n(C)c1=O | 16.5% (inactive) | –
CCOC(=O)c1c(C)oc2nc(C)nc(N(CC(C)C)CC(C)C)c12 | -3.29% (inactive) | –
CCC(=O)Nc1ccc2nc(SCC(=O)N3CCc4ccccc43)sc2c1 | 26.9% (inactive) | –
CC(=O)Nc1ccc(NC(=O)c2cc3sccc3n2Cc2ccc(F)cc2)cc1 | 23.5% (inactive) | –
